SMILES strings stand for the structures. About 1,300 (0.68%) of roughly 190,000 compounds were called active. What follows is part of a selection rich in actives, with near analogues and random picks from the rest. Unmarked numbers belong to inactive results. Rule as the data show it: active = inhibition above about 50%; inactive = the rest.

Mannose-6-phosphate isomerase (Homo sapiens), sequence (P34949 whole entry, looked up): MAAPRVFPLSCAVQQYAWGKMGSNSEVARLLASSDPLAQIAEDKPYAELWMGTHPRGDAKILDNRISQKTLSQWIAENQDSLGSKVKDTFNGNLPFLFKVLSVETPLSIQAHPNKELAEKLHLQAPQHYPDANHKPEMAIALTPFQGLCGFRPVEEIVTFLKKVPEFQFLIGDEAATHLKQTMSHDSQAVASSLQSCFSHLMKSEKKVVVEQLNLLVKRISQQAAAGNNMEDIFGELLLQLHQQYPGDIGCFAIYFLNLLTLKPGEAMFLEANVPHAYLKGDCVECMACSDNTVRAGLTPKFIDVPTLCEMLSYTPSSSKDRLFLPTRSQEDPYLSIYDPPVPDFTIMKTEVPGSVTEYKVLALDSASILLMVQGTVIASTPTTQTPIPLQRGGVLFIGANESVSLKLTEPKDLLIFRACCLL

The assay has as its target Mannose-6-phosphate isomerase (Homo sapiens) (UniProt P34949). Briefly: human PMI inhibitors, high substrate, primary screen, biochemical, fluorescence intensity, high mannose 6-phosphate (AID 1220). The settings on record: recombinant PMI enzyme, coupled fluorescence intensity; at 20 µM; hits give high values.
In the case of `CCn1c(Cc2cccs2)nnc1SCC(=O)NC(C)(C)C`, the inhibition is -5.7%.

Consider `FC(F)(F)c1ccc(N2CCOCC2)c(NC2=NCCCCC2)c1`, for which the inhibition was 2.9%. Under `O=C(C1CC1)N1CCc2cc(Br)cc(S(=O)(=O)NC3CCCCC3)c21` stands 2.5%. For the compound `CCCC(=O)N1c2ccccc2C(=C2SC(C(=O)OC)=C(C(=O)OC)S2)C(=S)C1(C)C`, the inhibition is 32.9%. Take `COc1ccc(N2CSC3=C(C#N)C(c4cc(OC)c(OC)cc4OC)CC(=O)N3C2)c(OC)c1` (stereo not given): the inhibition is 36.9%. Under `CN1CCN(C(=O)C2=C[C@@H](c3ccccc3)C[C@@H](OCc3ccc(CO)cc3)O2)CC1` stands 1.7%; under `CC1(C)CC(=O)C(C=Nc2ccc(O)cc2)=C(O)C1`, 21.8%. Under `CC1=CC(C)(C)Nc2ccccc21` stands 23.6%; under `Cc1cccc(C(=O)Oc2ccccc2-c2nnco2)c1`, -9.6%; under `COCCNC(=O)CSc1nc2ccccc2c(=O)n1CCCC(=O)NCc1ccccc1`, -3%.

For the compound `Cc1c(NC(=O)c2cc3ccccc3o2)c(=O)n(-c2ccccc2)n1C`, the inhibition is -16.9%. Under `CC1CCC/C(=C\Nc2ccc(O)cc2)C1=O` (stereo not given) stands 57.1% (active); under `Cc1cc(C)n2c(SCc3ccc(Cl)cc3Cl)nnc2n1`, -3.9%. As to `CCOC1(NC(=O)c2ccccc2)C(C)=CC(=O)C=C1C`, the inhibition was 49.2%. Under `CC(=O)c1ccc(NC2OC(C)C(O)C(O)C2O)cc1` (stereo not given) stands 20.1%; under `O=C(c1ccccc1[N+](=O)[O-])N1CCCN(C(=O)c2ccccc2[N+](=O)[O-])CC1`, -6.8%; under `Cc1ccc(/C=C2\SC(=S)N(C3CCS(=O)(=O)C3)C2=O)o1` (stereo not given), 41.2%. Under `CC(=O)N(c1c(C)n(C)n(-c2ccccc2)c1=O)C1(C(=O)NC2CCCCC2)CCCCC1` stands 1.3%; under `CSc1sc(C)cc1C1C(C#N)=C(N)N(c2cccnc2)C2=C1C(=O)CCC2` (stereo not given), 13.3%; under `CN(C)c1nc(-c2ccccc2)ncc1S(=O)(=O)c1ccccc1`, 14.6%. As to `COc1ccc(CCC(=O)N2CC(C)OC(C)C2)cc1` (stereo not given), the inhibition is 5.2%. Under `CN(C)c1ccc(N/C=C/C(=O)C(C)(C)C)cc1` stands 12.9%; under `CN(C)c1ccc(N/C=C/C(=O)C(F)(F)F)cc1`, 56.5% (active); under `Cc1cc(C)c2nc(N)sc2c1`, 7.6%. Under `O=S(=O)(Nc1ccc(N2CCCCC2)cc1)c1ccccc1` stands 0.6%; under `CCOC(=O)CSc1nc2c(c(=O)[nH]c(=O)n2C)n1CCCc1ccccc1`, 2.2%; under `COc1cc(CN2CCCC(C(=O)c3ccc4c5c(cccc35)CC4)C2)cc(OC)c1O` (stereo not given), 74.7% (active). Regarding `CS(=O)(=O)c1ccc(C(=O)N2CCc3ccccc3C2)cc1`, the inhibition was -6.6%. With `O=C(CN1C(=O)c2ccccc2C1=O)N1CCOCC1`, the inhibition was 7.3%.

Turning to `O=C(O)c1cc(-c2ccc(/C=C3/SC(=S)N(Cc4ccccc4)C3=O)o2)ccc1Cl`, the inhibition is -34.8%. `COc1cc(OC)c(C2CC(=O)N3CN(c4ccccc4C)CSC3=C2C#N)cc1OC` (stereo not given): the inhibition was -1.4%.

For `COc1cc(/C=C(\C#N)c2nc3ccccc3s2)cc([N+](=O)[O-])c1O`, the inhibition was 71.2% (active).

In the case of `CCOc1cc(NC(=S)NCC2CCCO2)c(OCC)cc1NC(=O)c1ccccc1C` (stereo not given), the inhibition was 5.7%. Regarding `CCOC(=O)Cc1csc(NC(=O)NC2(C(F)(F)F)Oc3ccccc3O2)n1`, the inhibition is 21.4%. In the case of `Cc1ccc(C(=O)COC(=O)c2c(C)cc(=O)oc2C)cc1[N+](=O)[O-]`, the inhibition was 58.1% (active). `Cc1ccc2c(c1)nnn2C1CCN(S(=O)(=O)c2ccc(C(=O)O)cc2)CC1`: the inhibition is 3.6%.

Regarding `Cc1ccc([N+](=O)[O-])c2cccnc12`, the inhibition is 13.6%. Turning to `CCCCN(CC)C(=O)Cc1ccc(Br)cc1`, the inhibition was 6.7%. Regarding `Cn1c(SCC(=O)N/N=C/c2ccco2)nc2ccccc21`, the inhibition is 3.4%. Under `Cc1ccc(NC(=O)Nc2cccn(Cc3c(F)cccc3Cl)c2=O)cc1` stands 55.7% (active); under `CCN(CC)P(=O)(Nc1ccc(C)cc1Br)c1ccc(N(C)C)cc1NC(=O)c1ccco1` (stereo not given), 53% (active); under `COc1ccc(NC(=O)CCCN2C(=O)/C(=C\c3ccco3)SC2=S)cc1`, 13.4%. Under `CCCC(=O)Nc1nc(C)c(-c2csc(Nc3ccc(Cl)cc3)n2)s1` stands 38.4%; under `CCC(C(=O)Nc1cnccn1)c1ccccc1` (stereo not given), 4%; under `COC(=O)CN1C(=O)C2(C(C#N)=C(N)Oc3cc(C)oc(=O)c32)c2ccccc21` (stereo not given), 7.9%. On to `O=C(NC1CCCCC1)C(c1ccco1)N(Cc1ccco1)C(=O)c1ccco1` (stereo not given), for which the inhibition was -4.5%. Under `CCC(NC(C)C)C(O)c1ccc(O)c(O)c1` (stereo not given) stands 61.2% (active); under `CC(=O)c1c(C)oc2c1C(=O)c1ccccc1C2=O`, -9.9%. Turning to `Cc1c(Cl)cccc1Nc1nc(N)nc(CSCCO)n1`, the inhibition was -1.1%. For `O=C(N/N=C/c1c[nH]c2ccccc12)c1cc(-c2ccccc2)n[nH]1`, the inhibition is -2.4%. Under `Cc1c2c(nc3c(C(=O)NC4CC4)cnn13)CCCC2` stands -0.9%; under `O=[N+]([O-])c1cccc(-c2ccc(C(=S)N3CCOCC3)o2)c1`, 47%.

For `Cc1ccc(C=Nc2cccnc2N)cc1`, the inhibition was 63.2% (active). Regarding `Cc1cc(NC(=O)c2ccccc2F)n(-c2nc3ccccc3[nH]2)n1`, the inhibition is -1.3%. `CC1CCN(C(=O)CSc2nnc(CNc3ccc(F)cc3)n2Cc2ccco2)CC1`: the inhibition is 10.7%. Turning to `CC1=CC(=O)c2ccccc2C1=O`, the inhibition is -13.3%. Under `O=C(CCc1c[nH]c2ccccc12)NCC(=O)Nc1ccc(F)c(F)c1F` stands -1.9%. Under `CCOc1cc(NC(=S)Nc2cccc(OC)c2)c(OCC)cc1NC(=O)C(C)C` stands 45.4%; under `COc1ccc(N(C)S(=O)(=O)c2cccc(C(=O)NCC3CCCO3)c2)cc1` (stereo not given), -3.8%; under `CCOc1ccc(C(Nc2cccnc2)c2cc(Cl)c3cccnc3c2O)cc1` (stereo not given), 66% (active). For `COc1ccc2nc(NC(=O)c3ccc(-c4cccc([N+](=O)[O-])c4)o3)sc2c1`, the inhibition is -5.7%.

`COc1cccc(C(=O)Nc2ccc3c(c2)C(=O)N(CCC(=O)O)C3=O)c1`: the inhibition was 3.7%.

Consider `COCCCNC(=S)Nc1cccc2ncccc12`, for which the inhibition is 54.4% (active). Under `CCn1ncc([C@@H]2C[C@H]3CN(Cc4ccccc4C)C(=O)[C@]34CCCN24)c1C` stands 25.8%; under `C=CCn1c(SCC(=O)c2ccc(Cl)cc2)nnc1-c1ccc2c(c1)OCO2`, -0.6%; under `CC(=O)c1cc2c(C)cc(=O)oc2cc1O`, 11.3%. Under `COc1ccccc1NC(=O)Cn1cnc2sc(C(=O)NCc3ccco3)c(C)c2c1=O` stands -4.1%; under `N#CC(C#N)=C1C=C2C=C(N3CCCCCC3)CCC2CC1` (stereo not given), 50.6% (active). On to `O=C(N/N=C/c1ccc(Br)o1)c1cccnc1`, for which the inhibition is 5.3%.

For `O=C(Nc1ccccc1)C1=C[C@@H](c2coc3ccccc3c2=O)C[C@@H](OCCCCO)O1`, the inhibition was 10.1%.

Take `COc1ccccc1NC(=O)c1ccccc1S(=O)(=O)c1ccccc1[N+](=O)[O-]`: the inhibition was 12.3%. With `Cc1ccc2cccc(OCCOCCOc3ccccc3Br)c2n1`, the inhibition was 35.7%. Under `[O-]/C(=C(\C(=S)Nc1cccc2ccccc12)[n+]1ccccc1)c1ccc(Cl)s1` stands 5.8%; under `O=C(CCN1CCCCC1)c1ccc2c(c1)OCCO2`, 43%. Under `Cc1nc(NCC2CCCO2)c2nnn(Cc3ccccc3)c2n1` (stereo not given) stands -3%; under `CC1CCC(C(C)C)C(OC(=O)COC(=O)c2cccn2C)C1` (stereo not given), 16%. In the case of `COc1ccccc1N1CSC2=C(C#N)C(c3ccc(SC)cc3)CC(=O)N2C1` (stereo not given), the inhibition was 7.1%. Under `Cc1ccc(OCC(=O)Nc2nnc(C3CCCO3)s2)c(Br)c1` (stereo not given) stands 5.8%; under `CCOc1ccc(OCC)c(S(=O)(=O)NNC(=O)c2c(C)nc3ccccn23)c1`, -3.5%; under `COc1ccc2[nH]c3c(=O)n(Cc4ccc(C(=O)NCC5CCCO5)cc4)c(=S)[nH]c3c2c1` (stereo not given), 3.5%. Under `COc1cccc(-n2c(N)c(C#N)c3ccc([N+](=O)[O-])cc3c2=O)c1` stands 16.8%. In the case of `CCOC(=O)c1nn(-c2ccccc2F)c2nc(-c3ccco3)c(C#N)c(=O)n12`, the inhibition was -13.6%. In the case of `Cc1cccc(-n2nnc3c(=O)n(CC(=O)Nc4cc(C)on4)cnc32)c1`, the inhibition was -4.2%.

With `Cc1ccc(OCCn2cnc3ccccc3c2=O)c([N+](=O)[O-])c1`, the inhibition is 0.1%. Under `CCCCn1c2nc3ccccc3nc2c2c(=N)oc(C)nc21` stands 30.1%; under `Cc1ccc2cccc(O)c2[n+]1[O-]`, 53.5% (active). Under `COc1ccc(-c2csc(Cc3nnc(N4CCOCC4)n3-c3ccccc3)n2)cc1OC` stands -41%. Under `CN(C)c1ccc(/C(=N\O)c2ccccc2)cc1` stands 5.9%; under `Cn1c(CNc2ccccc2O)nc2ccccc21`, 61.3% (active); under `COC(=O)C1=C(C)OC(N)=C(C#N)C1c1cccnc1` (stereo not given), 0.3%.

Turning to `O=C(COc1ccc(Cl)cc1)N1CCN(c2ccc([N+](=O)[O-])c(N3CCCCC3)c2)CC1`, the inhibition is 12.2%. As to `CCCN1C(=O)/C(=C\C=C2/Sc3ccccc3N2CCO)SC1=S`, the inhibition was 10.5%. Under `Cc1ccc(N=Cc2cc(Cc3ccccc3Cl)cc([N+](=O)[O-])c2O)c(O)c1` stands 56.5% (active); under `CCC(=Nc1ccc(N)cc1)C1=C(O)C(C(=O)OC)C(C)(C)CC1=O` (stereo not given), 53.8% (active).

Consider `C=CCOc1c(Cl)cc(CNc2ccc(C)c(Cl)c2)cc1OC`, for which the inhibition is 12.6%. Under `O=c1[nH]c2ccccc2n2c(-c3ccccc3)nnc12` stands 74.5% (active). Under `Nc1nn2c(-c3ccccc3)cc(=O)[nH]c2c1N=Nc1ccc(O)cc1` stands 55.4% (active); under `CCOC(=O)c1c(C)[nH]c(C)c1C(=O)COC(=O)c1ccc(S(=O)(=O)N(CC)CC)cc1`, 4.4%.

For the compound `COc1ccccc1CNC(=O)COc1ccc([N+](=O)[O-])cc1`, the inhibition is 2.1%.

For the compound `O=C(c1cccc(F)c1F)N1CCCC1`, the inhibition is -8.2%.

As a reminder, the inhibition is the change of the read-out against control, counted positive when it falls.
